Measurements taken from PubChem BioAssay AID1159580 (chemical genetic matrix, 2015).
Values joined by “and” are separate entries in the source; they are usually repeats but may differ in a detail not shown here. Equal values may be shown once. Hit rate of the full screen: of about 5,500 compounds, about 2,000 (36%) were called active. Another 18% or so got no clear call; they are omitted. Cut-off read from the data, not from the text of the source: active = normalized growth mostly below about 0.91 (no sharp cut-off); inconclusive = no clear call, values can overlap the other calls; inactive = mostly above about 0.92. Some of the results follow.

Test: chemical genetic growth profiling, strain panel (AID 1159580);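 note: tested at 20 µM; growth read once vehicle control cultures reached saturation at 30 °C; 1 = growth at the plate median or of vehicle wells; lower values mean less growth of the strain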
Details: S. cerevisiae deletion strains, growth OD

Measured: normalized growth

CCOC(=O)C1C(C=C(C)C)C1(C)C (stereo unspecified)
inactive: locus YAL013W, strain DEP1, active compounds read low 0.998 | locus YAL021C, strain ccr4, active compounds read low 0.989 | locus YAL026C, strain drs2, active compounds read low 1.01 | locus YAL030W, strain snc1, active compounds read low 1 | locus YBL061C, strain skt5, active compounds read low 1.01 | locus YBR009C, strain hhf1, active compounds read low 0.998 | locus YBR021W, strain FUR4, active compounds read low 0.979 | locus YBR023C, strain chs3, active compounds read low 1 | locus YBR171W, strain sec66, active compounds read low 1 | locus YBR229C, strain ROT2, active compounds read low 1 | locus YBR231C, strain swc5, active compounds read low 0.995 | locus YBR279W, strain paf1, active compounds read low 1 | locus YCL011C, strain gbp2, active compounds read low 0.992 | locus YCL016C, strain dcc1, active compounds read low 1.01 | locus YCL029C, strain bik1, active compounds read low 1.02 | locus YCL061C, strain MRC1, active compounds read low 0.996 | locus YCL069W, strain vba3, active compounds read low 1 | locus YCR088W, strain abp1, active compounds read low 1 | locus YDL005C, strain med2, active compounds read low 0.991 | locus YDL035C, strain GPR1, active compounds read low 1.01 | locus YDL040C, strain nat1, active compounds read low 1.02 | locus YDL074C, strain BRE1, active compounds read low 1.03 | locus YDL101C, strain DUN1, active compounds read low 1 | locus YDL185W, strain tfp1, active compounds read low 1.02 | locus YDL192W, strain arf1, active compounds read low 1 | locus YDR001C, strain nth1, active compounds read low 1 | locus YDR069C, strain doa4, active compounds read low 1 | locus YDR101C, strain arx1, active compounds read low 1.01 | locus YDR137W, strain rgp1, active compounds read low 1.01 | locus YDR159W, strain sac3, active compounds read low 0.939 | locus YDR162C, strain NBP2, active compounds read low 1.01 | locus YDR195W, strain ref2 0.99 | locus YDR297W, strain sur2, active compounds read low 0.991 | locus YDR318W, strain mcm21, active compounds read low 1.01 | locus YDR334W, strain swr1, active compounds read low 1.01 | locus YDR335W, strain msn5, active compounds read low 1 | locus YDR388W, active compounds read low 1.01 | locus YDR392W, strain spt3, active compounds read low 0.876 | locus YDR502C, strain sam2, active compounds read low 1.01 | locus YEL003W, strain gim4, active compounds read low 1.02 | locus YEL037C, strain rad23, active compounds read low 1 | locus YEL061C, strain CIN8 (second series), active compounds read low 1.01 | locus YEL061C, strain CIN8, active compounds read low 1 | locus YER015W, strain faa2, active compounds read low 1 | locus YER016W, strain bim1, active compounds read low 0.978 | locus YER110C, active compounds read low 1.02 | locus YER111C, strain swi4, active compounds read low 0.997 | locus YER155C, strain BEM2 (second series), active compounds read low 0.981 | locus YER155C, strain BEM2, active compounds read low 1 | locus YER167W, strain BCK2, active compounds read low 0.998 | locus YFR010W, strain ubp6, active compounds read low 1 | locus YGL078C, strain dbp3, active compounds read low 1 | locus YGL086W, strain mad1, active compounds read low 1.01 | locus YGL167C, strain pmr1, active compounds read low 1 | locus YGL173C, strain kem1, active compounds read low 1 | locus YGL227W, strain vid30, active compounds read low 1 | locus YGL240W, strain doc1, active compounds read low 0.97 | locus YGL248W, strain PDE1, active compounds read low 1.01 | locus YGL253W, strain hxk2, active compounds read low 1.02 | locus YGR078C, strain PAC10, active compounds read low 1.01 | locus YGR135W, strain pre9, active compounds read low 0.993 | locus YGR252W, strain gcn5, active compounds read low 0.982 | locus YHR013C, strain ard1, active compounds read low 1 | locus YHR027C, strain rpn1, active compounds read low 1 | locus YHR030C, strain SLT2, active compounds read low 1 and 1.04 | locus YHR079C, strain IRE1 (second series), active compounds read low 1 | locus YHR079C, strain IRE1, active compounds read low 1.04 | locus YHR094C, strain hxt1, active compounds read low 1.01 | locus YHR129C, strain ARP1, active compounds read low 1 | locus YHR142W, strain chs7, active compounds read low 1.01 | locus YHR200W, strain rpn10, active compounds read low 1.02 | locus YIL066C, strain RNR3, active compounds read low 0.996 | locus YIL073C, strain SPO22, active compounds read low 1.06 | locus YIL125W, strain kgd1, active compounds read low 1.01 | locus YIR030C, strain dcg1, active compounds read low 1.01 | locus YJL092W, strain hpr5, active compounds read low 1 | locus YJL095W, strain BCK1 (second series), active compounds read low 1.02 | locus YJL095W, strain BCK1, active compounds read low 1 and 1.02 | locus YJL115W, strain asf1, active compounds read low 0.999 | locus YJL129C, strain trk1, active compounds read low 0.984 | locus YJL134W, strain LCB3, active compounds read low 1 | locus YJL154C, strain vps35, active compounds read low 1 | locus YJL164C, strain tpk1, active compounds read low 0.989 | locus YJL166W, strain qcr8, active compounds read low 0.996 | locus YJL168C, strain set2, active compounds read low 1.01 | locus YJL187C, strain SWE1 (second series), active compounds read low 1 | locus YJR043C, strain POL32, active compounds read low 0.988 | locus YJR066W, strain TOR1, active compounds read low 0.991 | locus YKL009W, strain mrt4, active compounds read low 1.06 | locus YKL068W, active compounds read low 1.01 | locus YKL085W, strain MDH1 (second series), active compounds read low 1.01 | locus YKL085W, strain MDH1, active compounds read low 1.01 | locus YKL160W, strain elf1, active compounds read low 1.01 | locus YKL190W, strain CNB1, active compounds read low 0.983 | locus YKR001C, strain vps1, active compounds read low 1.04 | locus YKR026C, strain gcn3, active compounds read low 1 | locus YKR091W, strain srl3, active compounds read low 0.997 | locus YLL001W, strain dnm1, active compounds read low 0.978 | locus YLL026W, active compounds read low 1.01 | locus YLL041C, strain sdh2, active compounds read low 1.01 | locus YLR027C, strain aat2, active compounds read low 0.982 | locus YLR039C, strain RIC1, active compounds read low 1.01 | locus YLR058C, strain SHM2, active compounds read low 1 | locus YLR102C, strain apc9, active compounds read low 1.01 | locus YLR113W, strain HOG1, active compounds read low 1.04 | locus YLR221C, strain rsa3, active compounds read low 1.01 | locus YLR258W, strain gsy2, active compounds read low 1.01 | locus YLR262C, strain YPT6 (second series), active compounds read low 1.01 | locus YLR262C, strain YPT6, active compounds read low 1.02 | locus YLR268W, strain sec22, active compounds read low 1.03 | locus YLR320W, strain mms22, active compounds read low 0.976 | locus YLR330W, strain CHS5, active compounds read low 1.03 | locus YLR342W, strain FKS1 (second series), active compounds read low 0.98 | locus YLR342W, strain FKS1, active compounds read low 1 | locus YLR357W, strain rsc2, active compounds read low 0.925 | locus YLR370C, strain arc18, active compounds read low 1.02 | locus YLR371W, strain rom2, active compounds read low 1.01 | locus YLR384C, strain iki3, active compounds read low 0.995 | locus YLR418C, strain cdc73, active compounds read low 1.02 | locus YML016C, strain PPZ1, active compounds read low 1.01 | locus YML032C, strain rad52, active compounds read low 1 | locus YML120C, strain ndi1, active compounds read low 0.994 | locus YML124C, strain tub3, active compounds read low 1 | locus YMR058W, strain fet3, active compounds read low 1 | locus YMR078C, strain ctf18, active compounds read low 1 | locus YMR125W, strain sto1, active compounds read low 0.983 | locus YMR129W, active compounds read low 1 | locus YMR205C, strain PFK2, active compounds read low 0.995 | locus YMR223W, strain ubp8, active compounds read low 0.992 | locus YMR231W, strain pep5, active compounds read low 0.999 | locus YMR307W, strain GAS1, active compounds read low 1.02 | locus YNL067W, strain RPL9B, active compounds read low 1 | locus YNL071W, strain lat1, active compounds read low 1.01 | locus YNL183C, strain NPR1, active compounds read low 0.981 | locus YNL209W, strain ssb2, active compounds read low 0.99 | locus YNL233W, strain BNI4, active compounds read low 1 | locus YNL248C, strain rpa49, active compounds read low 0.95 | locus YNL250W, strain rad50, active compounds read low 1.02 | locus YNL271C, strain bni1, active compounds read low 1.02 | locus YNL298W, strain CLA4, active compounds read low 1.01 | locus YNL307C, strain MCK1, active compounds read low 1.02 | locus YNL322C, strain KRE1 (second series), active compounds read low 0.969 | locus YNR049C, strain mso1, active compounds read low 1 | locus YNR052C, strain pop2, active compounds read low 1.01 | locus YOL012C, strain htz1 0.867 | locus YOL147C, strain pex11, active compounds read low 1.01 | locus YOR001W, strain rrp6, active compounds read low 0.981 | locus YOR061W, strain CKA2, active compounds read low 1 | locus YOR069W, strain VPS5, active compounds read low 1 | locus YOR070C, strain gyp1, active compounds read low 0.996 | locus YOR080W, strain dia2, active compounds read low 0.991 | locus YOR083W, strain WHI5, active compounds read low 0.937 | locus YOR106W, strain vam3, active compounds read low 1 | locus YOR136W, strain idh2, active compounds read low 1.02 | locus YOR144C, strain elg1, active compounds read low 1.01 | locus YOR184W, strain ser1, active compounds read low 1.01 | locus YOR231W, strain MKK1, active compounds read low 1.03 | locus YOR265W, strain rbl2, active compounds read low 1.01 | locus YOR270C, strain vph1, active compounds read low 1.03 | locus YOR290C, strain snf2, active compounds read low 1.01 | locus YOR316C, strain cot1, active compounds read low 1.01 | locus YPL051W, strain arl3, active compounds read low 1 | locus YPL078C, strain atp4, active compounds read low 0.991 | locus YPL106C, strain sse1, active compounds read low 0.963 | locus YPL240C, strain hsp82, active compounds read low 0.998 | locus YPL256C, strain CLN2, active compounds read low 1.02 | locus YPR119W, strain clb2, active compounds read low 1.01 | locus YPR141C, strain kar3, active compounds read low 1.01 | locus YPR163C, strain tif3, active compounds read low 1.01 | locus YPR167C, strain met16, active compounds read low 1.03 | strain wtn01, active compounds read low 1.02
